In test [1] the target is Leukocyte tyrosine kinase receptor (Homo sapiens) (UniProt P29376). The settings on record: at 1 µM.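 Note: each value is the mean inhibition of LTK.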
For test [2], the target named is Tyrosine-protein kinase Lyn (Homo sapiens) (UniProt P07948). As to conditions: at 0.1 µM.
For test [3] the target is unchanged. As to conditions: at 1 µM.
The target is the same in test [4]. The settings on record: at 0.1 µM. This is another data set of the same source.
Test [5] has the same target. As to conditions: at 1 µM. This is another data set of the same source.
In test [6] the target is T1, Tyrosine-protein kinase Mer (Homo sapiens) (UniProt Q12866).
T1 sequence (whole entry): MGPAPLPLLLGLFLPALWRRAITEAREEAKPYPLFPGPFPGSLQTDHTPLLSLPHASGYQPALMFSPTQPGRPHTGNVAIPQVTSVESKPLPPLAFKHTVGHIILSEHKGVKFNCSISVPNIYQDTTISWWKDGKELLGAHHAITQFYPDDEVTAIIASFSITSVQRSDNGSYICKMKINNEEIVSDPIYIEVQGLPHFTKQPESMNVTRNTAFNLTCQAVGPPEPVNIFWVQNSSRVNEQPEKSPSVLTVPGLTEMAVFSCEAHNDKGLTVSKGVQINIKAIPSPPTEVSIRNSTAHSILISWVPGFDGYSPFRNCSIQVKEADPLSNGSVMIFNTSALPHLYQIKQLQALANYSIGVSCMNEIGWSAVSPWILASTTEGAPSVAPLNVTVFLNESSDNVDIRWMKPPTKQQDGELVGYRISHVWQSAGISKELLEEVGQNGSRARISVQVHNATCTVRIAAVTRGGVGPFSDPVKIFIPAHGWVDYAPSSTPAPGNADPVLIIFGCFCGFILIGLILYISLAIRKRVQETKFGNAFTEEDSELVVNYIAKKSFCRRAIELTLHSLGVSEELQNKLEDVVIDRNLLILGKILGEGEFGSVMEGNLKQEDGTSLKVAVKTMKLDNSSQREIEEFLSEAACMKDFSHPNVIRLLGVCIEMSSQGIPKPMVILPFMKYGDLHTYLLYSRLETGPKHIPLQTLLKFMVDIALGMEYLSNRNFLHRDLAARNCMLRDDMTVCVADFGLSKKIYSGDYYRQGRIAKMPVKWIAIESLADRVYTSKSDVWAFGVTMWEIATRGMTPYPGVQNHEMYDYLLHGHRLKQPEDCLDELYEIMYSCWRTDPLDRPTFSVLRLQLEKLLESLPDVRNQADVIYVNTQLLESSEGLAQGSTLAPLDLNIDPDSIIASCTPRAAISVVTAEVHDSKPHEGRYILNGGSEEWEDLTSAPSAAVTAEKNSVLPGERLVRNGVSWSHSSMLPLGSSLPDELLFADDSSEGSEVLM
As to conditions: at 0.1 µM.

In test [7] the target is T1, Tyrosine-protein kinase Mer (Homo sapiens). The settings on record: at 1 µM.
The target of test [8] is Hepatocyte growth factor receptor (Homo sapiens) (UniProt P08581). The settings on record: at 0.1 µM.
The target is the same in test [9]. The settings on record: at 1 µM.
In test [10] the target is T2, Muscle, skeletal receptor tyrosine-protein kinase (Homo sapiens) (UniProt O15146).
T2 sequence (whole entry): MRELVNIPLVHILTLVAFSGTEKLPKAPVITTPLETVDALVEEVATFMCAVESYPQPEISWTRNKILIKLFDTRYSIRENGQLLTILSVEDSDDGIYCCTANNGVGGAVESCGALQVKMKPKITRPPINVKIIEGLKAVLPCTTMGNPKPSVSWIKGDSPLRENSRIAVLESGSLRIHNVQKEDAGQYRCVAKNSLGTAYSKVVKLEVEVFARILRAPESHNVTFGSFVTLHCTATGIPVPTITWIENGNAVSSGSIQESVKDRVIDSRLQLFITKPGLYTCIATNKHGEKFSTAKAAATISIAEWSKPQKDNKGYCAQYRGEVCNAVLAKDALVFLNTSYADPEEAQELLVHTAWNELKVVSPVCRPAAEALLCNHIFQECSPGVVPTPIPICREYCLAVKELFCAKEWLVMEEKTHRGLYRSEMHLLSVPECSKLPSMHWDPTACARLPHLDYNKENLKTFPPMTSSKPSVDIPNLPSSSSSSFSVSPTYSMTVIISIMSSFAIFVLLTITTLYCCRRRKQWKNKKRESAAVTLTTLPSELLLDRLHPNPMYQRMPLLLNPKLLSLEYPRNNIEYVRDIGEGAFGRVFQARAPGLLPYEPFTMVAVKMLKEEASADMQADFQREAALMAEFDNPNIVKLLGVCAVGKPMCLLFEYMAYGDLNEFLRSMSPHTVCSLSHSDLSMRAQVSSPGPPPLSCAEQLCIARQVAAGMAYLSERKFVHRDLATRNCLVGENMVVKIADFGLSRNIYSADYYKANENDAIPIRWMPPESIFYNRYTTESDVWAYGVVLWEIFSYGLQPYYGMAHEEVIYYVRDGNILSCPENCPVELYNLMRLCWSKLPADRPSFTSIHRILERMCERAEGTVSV
As to conditions: at 0.1 µM.

Test [11] deals with T2, Muscle, skeletal receptor tyrosine-protein kinase (Homo sapiens). The settings on record: at 1 µM.
Test [12] has as its target Platelet-derived growth factor receptor alpha (Homo sapiens) (UniProt P16234). As to conditions: at 0.1 µM.
Test [13] shares this target. The settings on record: at 1 µM.
Test [14] has as its system Platelet-derived growth factor receptor alpha (Homo sapiens), P16234 [D842V]. The settings on record: at 0.1 µM.
The test system is the same in test [15]. As to conditions: at 1 µM.
In test [16] the test system is Platelet-derived growth factor receptor alpha (Homo sapiens), P16234 [T674I]. As to conditions: at 0.1 µM.
Test [17] shares this test system. As to conditions: at 1 µM.
Test [18] deals with Platelet-derived growth factor receptor alpha (Homo sapiens), P16234 [V561D]. As to conditions: at 0.1 µM.
Platelet-derived growth factor receptor alpha (Homo sapiens), P16234 [V561D], sequence (P16234 whole entry V561D): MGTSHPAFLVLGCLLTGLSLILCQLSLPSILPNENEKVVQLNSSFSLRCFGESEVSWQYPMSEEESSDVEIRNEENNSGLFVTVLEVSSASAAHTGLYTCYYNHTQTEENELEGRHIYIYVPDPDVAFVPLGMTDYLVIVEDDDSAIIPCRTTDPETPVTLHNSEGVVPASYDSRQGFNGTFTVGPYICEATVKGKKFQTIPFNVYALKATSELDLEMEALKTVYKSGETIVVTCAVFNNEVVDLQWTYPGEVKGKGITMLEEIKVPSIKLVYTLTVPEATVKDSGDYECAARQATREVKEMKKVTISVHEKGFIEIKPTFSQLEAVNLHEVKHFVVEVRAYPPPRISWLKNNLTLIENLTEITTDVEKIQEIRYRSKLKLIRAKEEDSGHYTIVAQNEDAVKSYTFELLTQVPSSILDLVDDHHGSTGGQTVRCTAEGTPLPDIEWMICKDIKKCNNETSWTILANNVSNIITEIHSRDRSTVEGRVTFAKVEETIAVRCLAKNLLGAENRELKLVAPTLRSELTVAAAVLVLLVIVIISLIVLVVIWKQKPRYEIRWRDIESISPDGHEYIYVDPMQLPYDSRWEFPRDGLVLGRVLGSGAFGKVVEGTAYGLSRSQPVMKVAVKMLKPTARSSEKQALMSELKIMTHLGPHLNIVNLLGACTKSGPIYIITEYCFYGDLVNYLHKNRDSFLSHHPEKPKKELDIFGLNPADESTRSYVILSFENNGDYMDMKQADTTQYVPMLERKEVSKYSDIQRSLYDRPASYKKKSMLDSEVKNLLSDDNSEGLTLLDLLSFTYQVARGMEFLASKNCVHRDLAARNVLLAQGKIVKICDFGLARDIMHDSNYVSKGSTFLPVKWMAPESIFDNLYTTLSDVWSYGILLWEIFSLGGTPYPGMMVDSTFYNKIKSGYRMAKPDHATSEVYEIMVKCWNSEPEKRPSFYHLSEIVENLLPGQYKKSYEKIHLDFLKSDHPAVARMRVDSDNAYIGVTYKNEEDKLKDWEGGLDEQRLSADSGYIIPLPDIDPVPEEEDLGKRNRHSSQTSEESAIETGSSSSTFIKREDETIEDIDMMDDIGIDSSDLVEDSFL
Test [19] shares this test system. The settings on record: at 1 µM.
For test [20], the target named is Platelet-derived growth factor receptor beta (Homo sapiens) (UniProt P09619). As to conditions: at 0.1 µM.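 Note: reported value is the mean percent inhibition of the kinase.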
Platelet-derived growth factor receptor beta (Homo sapiens), sequence (P09619 whole entry): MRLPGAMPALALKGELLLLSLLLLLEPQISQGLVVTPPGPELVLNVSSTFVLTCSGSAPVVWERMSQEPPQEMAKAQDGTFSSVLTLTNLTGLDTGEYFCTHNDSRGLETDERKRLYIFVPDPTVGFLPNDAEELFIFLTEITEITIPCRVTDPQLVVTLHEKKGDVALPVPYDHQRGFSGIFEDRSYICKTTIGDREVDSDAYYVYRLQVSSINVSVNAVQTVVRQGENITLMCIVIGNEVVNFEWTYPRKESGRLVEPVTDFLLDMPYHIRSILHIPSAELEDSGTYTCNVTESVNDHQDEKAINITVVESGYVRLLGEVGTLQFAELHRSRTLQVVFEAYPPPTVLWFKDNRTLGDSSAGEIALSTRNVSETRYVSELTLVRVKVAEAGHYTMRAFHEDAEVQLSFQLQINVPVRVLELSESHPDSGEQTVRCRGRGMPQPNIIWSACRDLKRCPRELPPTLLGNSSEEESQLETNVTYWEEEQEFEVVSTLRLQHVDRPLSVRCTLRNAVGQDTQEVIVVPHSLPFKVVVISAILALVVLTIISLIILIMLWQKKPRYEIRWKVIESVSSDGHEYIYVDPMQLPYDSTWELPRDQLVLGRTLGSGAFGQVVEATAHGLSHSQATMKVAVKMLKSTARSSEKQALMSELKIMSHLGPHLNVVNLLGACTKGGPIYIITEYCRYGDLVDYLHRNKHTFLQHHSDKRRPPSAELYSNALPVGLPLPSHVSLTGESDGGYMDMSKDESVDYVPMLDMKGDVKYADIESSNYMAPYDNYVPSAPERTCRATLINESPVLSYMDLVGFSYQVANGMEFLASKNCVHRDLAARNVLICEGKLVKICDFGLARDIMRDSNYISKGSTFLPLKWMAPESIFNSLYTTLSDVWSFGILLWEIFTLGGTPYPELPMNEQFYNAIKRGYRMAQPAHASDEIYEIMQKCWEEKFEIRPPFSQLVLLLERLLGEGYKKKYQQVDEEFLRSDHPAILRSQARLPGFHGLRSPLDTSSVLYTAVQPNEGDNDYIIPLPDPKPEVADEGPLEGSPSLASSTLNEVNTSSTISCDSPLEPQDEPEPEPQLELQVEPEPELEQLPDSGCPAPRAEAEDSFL

Platelet-derived growth factor receptor alpha (Homo sapiens), P16234 [D842V], sequence (P16234 whole entry D842V): as the sequence (P16234 whole entry V561D) above, with D561V, D842V counted along it
Tyrosine-protein kinase Lyn (Homo sapiens), sequence (P07948 2-512 limits assumed): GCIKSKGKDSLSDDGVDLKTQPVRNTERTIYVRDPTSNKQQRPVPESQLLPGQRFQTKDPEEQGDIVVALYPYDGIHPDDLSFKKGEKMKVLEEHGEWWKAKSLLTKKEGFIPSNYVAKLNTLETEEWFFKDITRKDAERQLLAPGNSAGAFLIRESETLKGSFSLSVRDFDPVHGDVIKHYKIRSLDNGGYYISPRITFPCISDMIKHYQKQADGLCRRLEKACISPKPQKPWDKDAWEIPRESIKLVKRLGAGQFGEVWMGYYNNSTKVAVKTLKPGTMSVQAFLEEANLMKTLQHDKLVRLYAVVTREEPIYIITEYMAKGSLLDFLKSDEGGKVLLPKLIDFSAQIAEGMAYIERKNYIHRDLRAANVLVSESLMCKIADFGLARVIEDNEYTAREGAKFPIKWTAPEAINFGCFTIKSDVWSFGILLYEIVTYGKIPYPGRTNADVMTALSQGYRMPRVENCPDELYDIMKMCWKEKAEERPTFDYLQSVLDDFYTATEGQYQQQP
Platelet-derived growth factor receptor alpha (Homo sapiens), sequence (P16234 whole entry): as the sequence (P16234 whole entry V561D) above, with D561V counted along it

As to `CCCN1CCC(Oc2cc(Nc3nc(Nc4cccc(F)c4C(N)=O)c4cc[nH]c4n3)c(OC)cc2Cl)CC1`, the inhibition (commonly the change of the read-out against control, counted positive when it falls) in [1] is 68.8%; in test [2], 0%; in test [3], 2.61%; in [4], -0.77%; in test [5], 1.89%; in test [6], 0.64%. For the same compound, the inhibition in test [7] was 2.77%; in test [8] it was -1.41%; in [9], -2.15%; in [10] it was 3.31%; in [11], 8.65%; in test [12] it was 3.93%. In addition, the inhibition in [13] was 11.6%; in [14], 0.78%; in test [15], -0.29%; in test [16], 2.51%; in test [17], 1.04%; in [18] it was 1.89%. In addition, the inhibition was 4.25% in test [19] and 4.35% in [20].
Regarding `COc1cc2c(cc1Nc1nc(N3CCc4ccccc43)c3cc[nH]c3n1)N(C(=O)CN(C)C)CC2`, the inhibition in test [1] was 89.9%; in [2], 1.75%; in test [3], 1.39%; in [4], 0.29%; in test [5], 1.23%; in test [6], 1.28%. Moreover, the inhibition in test [7] is 0.11%; in test [8], 2.24%; in test [9], -6.58%; in [10], -0.85%; in test [11], 4.18%; in test [12], 4.13%. In addition, the inhibition in [13] was 3.64%; in [14], 0.92%; in [15], -1.2%; in test [16] it was 1.67%; in test [17], 0.13%; in [18], -0.57%. Also, the inhibition stood at 2.32% in test [19] and 1.46% in test [20].
For the compound `CCn1c(-c2nonc2N)nc2cncc(C(=O)N3CCNCC3)c21`, the inhibition in [1] is 5.18%; in test [2], 5.29%; in test [3] it was 5.94%; in test [4] it was 1.79%; in [5], 4.29%; in test [6], 1.99%. Moreover, the inhibition in test [7] worked out at 2.33%; in test [8], 2.94%; in [9], 2.13%; in test [10], 3.39%; in [11] it was 4.88%; in test [12], 6.44%. For the same compound, the inhibition was 9.34% in test [13]; 1.69% in [14]; 6.27% in test [15]; 4.21% in test [16]; 6.95% in test [17]; 1.16% in test [18]. Further, the inhibition in test [19] was found to be 4.29%; in [20], 1.44%.
Regarding `O=C(Nc1n[nH]c2nc(-c3ccco3)c(Br)cc12)C1CC1`, the inhibition came to 0.72% in [1]; 4.37% in test [2]; 4.24% in test [3]; 2.54% in [4]; 3.6% in test [5]; 1.42% in test [6]. In addition, the inhibition worked out at 4.5% in test [7]; 1.38% in [8]; 6.65% in [9]; 2.24% in test [10]; 6.32% in test [11]; 4.56% in test [12]. Further, the inhibition turned out to be 12.9% in test [13]; 0.77% in test [14]; 4.15% in test [15]; 5.19% in test [16]; 6.07% in [17]; 0.75% in [18]. The inhibition was 4.4% in test [19] and 3.97% in test [20].
As for `Cn1cc(C=C2C(=O)Nc3cccnc32)c2ccccc21`, the inhibition in test [1] amounted to 5.51%; in test [2] it was 6.97%; in test [3], 41.8%; in [4], 5.53%; in test [5], 36%; in [6], 2.2%. Besides, the inhibition in test [7] was 16.9%; in test [8] it was 0.96%; in [9], 5.5%; in test [10], 3.74%; in test [11] it was 12.8%; in test [12], 19.5%. The inhibition in [13] is 65.3%; in [14] it was 9.02%; in test [15] it was 47.1%; in test [16], 5.86%; in test [17], 20.2%; in test [18], 12.4%. Moreover, the inhibition in test [19] worked out at 58.7%; in [20], 12.5%.
Turning to `CCn1c(-c2nonc2N)nc2c(C#CC(C)(C)O)nc(CN3CCCC3)cc21`, the inhibition was -0.04% in [1]; -1.54% in [2]; 0.2% in [3]; -1.39% in test [4]; 0.5% in test [5]; -0.28% in test [6]. For the same compound, the inhibition in test [7] came to 0.18%; in test [8], 5.85%; in test [9], 5.28%; in [10], 0.58%; in [11] it was 4.26%; in test [12], 7.83%. The inhibition in test [13] amounted to 13.1%; in test [14] it was 3.09%; in test [15], 5.71%; in [16], 2.75%; in [17], 0.39%; in test [18], 2.19%. The inhibition amounted to 6.46% in [19] and 3.33% in test [20].

For the origin of these results see ChEMBL document CHEMBL1961873, “Compounds: GSK PKIS; Assays: Nanosyn kinase panel” (2012).
